Among all 310,000 compounds or so, about 14,000 (4.5%) showed an effect of 50% or more. The effect is printed as a negative number. Shown is part of a subset that was picked to be rich in strong results.
The compounds below were run against human ether-à-go-go-related gene (hERG) potassium channel (human, UniProt Q12809) (assay: primary screen, population patch clamp on CHO cells stably expressing hERG; higher = less effect of the substance).
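Note: peak tail current of the secondary pulse compared with the same well before compound.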

Chain of human ether-à-go-go-related gene (hERG) potassium channel (Q12809 whole entry, looked up): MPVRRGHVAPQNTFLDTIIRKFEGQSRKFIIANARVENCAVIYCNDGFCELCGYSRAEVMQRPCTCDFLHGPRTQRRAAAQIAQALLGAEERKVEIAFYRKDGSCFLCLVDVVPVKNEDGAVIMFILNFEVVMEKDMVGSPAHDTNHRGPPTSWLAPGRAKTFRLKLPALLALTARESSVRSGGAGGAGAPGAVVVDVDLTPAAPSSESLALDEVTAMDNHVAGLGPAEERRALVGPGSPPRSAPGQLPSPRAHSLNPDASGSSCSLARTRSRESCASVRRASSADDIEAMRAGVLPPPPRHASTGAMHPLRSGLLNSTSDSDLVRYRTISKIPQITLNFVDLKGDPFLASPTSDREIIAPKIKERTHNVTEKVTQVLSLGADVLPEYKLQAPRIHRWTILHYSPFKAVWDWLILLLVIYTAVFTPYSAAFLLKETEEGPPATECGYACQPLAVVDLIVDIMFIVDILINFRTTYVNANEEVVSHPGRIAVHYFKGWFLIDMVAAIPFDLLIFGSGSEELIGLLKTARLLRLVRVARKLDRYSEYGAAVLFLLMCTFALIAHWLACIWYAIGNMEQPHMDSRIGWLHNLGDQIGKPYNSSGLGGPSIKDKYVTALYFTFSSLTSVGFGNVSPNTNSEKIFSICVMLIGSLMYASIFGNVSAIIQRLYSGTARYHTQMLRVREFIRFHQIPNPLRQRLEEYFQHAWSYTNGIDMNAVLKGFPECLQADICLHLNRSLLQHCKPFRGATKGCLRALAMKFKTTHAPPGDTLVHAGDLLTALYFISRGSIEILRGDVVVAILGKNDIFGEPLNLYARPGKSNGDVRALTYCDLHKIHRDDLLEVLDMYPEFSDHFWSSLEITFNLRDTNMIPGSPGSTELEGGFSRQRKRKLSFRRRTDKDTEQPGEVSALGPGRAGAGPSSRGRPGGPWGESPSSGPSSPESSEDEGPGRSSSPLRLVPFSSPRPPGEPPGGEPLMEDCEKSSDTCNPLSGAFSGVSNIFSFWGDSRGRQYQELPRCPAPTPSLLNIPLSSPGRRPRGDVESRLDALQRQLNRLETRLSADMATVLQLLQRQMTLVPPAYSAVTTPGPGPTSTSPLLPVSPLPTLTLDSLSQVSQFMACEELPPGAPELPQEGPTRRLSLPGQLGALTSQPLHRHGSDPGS

| Compound | hERG current change (%, negative = inhibition) at 10uM [%] |
| --- | --- |
| CC(C)C(=O)NNC(=O)CSc1ncnc2c1cnn2-c1ccccc1Cl | 9.5 |
| Cc1ccc2oc(=O)c3cc(C(=O)NCCCN4CC(C)CC(C)C4)sc3c2c1 (stereo not shown) | -49.2 |
| COc1cccc(NC(C(=O)Nc2cccc(C(C)=O)c2)c2ccccc2)c1 (stereo not shown) | -7.56 |
| c1ccc(-c2cnnn2-c2ccccc2)cc1 | 12.7 |
| C=CCN(CC=C)C(=S)Nc1ccc(OC)c(OC)c1 | 10.3 |
| OC(CNCc1ccco1)Cn1c2ccccc2c2ccccc21 (stereo not shown) | -58.4 |
| COc1cc2c(cc1OC)C1=C(C#N)CC/C(=N\S(=O)(=O)c3ccccc3)N1CC2 | -33.1 |
| CCOc1cc2oc(=O)c3c(c2cc1Cl)CCC3 | 7.75 |
| Br.N#Cc1ccc(CSC2=NCCN2)cc1 | -4.5 |
| COc1ccc2[nH]c3c(=O)n(CCCN4CCOCC4)cnc3c2c1 | -3.86 |
| COc1cc(NC(=O)Cn2cnc3c(nc4n3CCCCC4)c2=O)cc(OC)c1OC | 22.8 |
| Cc1cc(Cl)ccc1OCc1n[nH]c(=S)n1C1CCCCC1 | 21.1 |
| Cc1cccc(N(CC(=O)NC2CCCCC2)C(=O)c2ccc(C)s2)c1 | -24.7 |
| CCN(CC)CCCN(Cc1cc2cc(OC)c(OC)cc2[nH]c1=O)C(=O)Nc1ccccc1 | -13.8 |
| O=C(CSCc1cccc(F)c1)N1CCN(c2ccccc2)CC1 | -19.2 |
| O=C1N(Cc2cccnc2)C[C@@H]2C[C@@H](c3cccc(Oc4ccccc4)c3)N3CCC[C@@]123 | -59.4 |
| Cc1cc(C(=O)CSc2nc(N)cc(=O)[nH]2)c(C)n1CCc1ccc(F)cc1 | 1.93 |
| COc1ccc(C2=Nn3c(nnc3-c3cccnc3)SC2)cc1OC | -61.8 |
| CCC(c1nnc(SCC(=O)NCCc2ccc(Cl)cc2Cl)o1)N(C)C (stereo not shown) | -19.9 |
| COc1ccc(N(CC(=O)NC(C)c2ccccc2)S(=O)(=O)c2ccc(C)cc2)cc1 (stereo not shown) | -22.1 |
| CC(C)NC(=O)C1CCN(C(=O)c2cc3sccc3n2Cc2ccc(F)cc2)CC1 | -3.2 |
| CCOC(=O)C1CCN(Cc2cn(C)nc2-c2ccc(Oc3ccccc3)cc2)CC1 | -44.9 |
| COc1ccccc1N1CCN(C2CC(=O)N(c3cccc(Br)c3)C2=O)CC1 (stereo not shown) | -53.7 |

| Compound | hERG current change (%, negative = inhibition) at 10uM [%] |
| --- | --- |
| COC(=O)c1ccc(OC)c(CSc2nnc(-c3ccc(C(C)(C)C)cc3)o2)c1 | 9.83 |
| CCOC(=O)N1CCC(NC(=O)c2ccc(CS(=O)(=O)c3ccc(OC)cc3)o2)CC1 | -33.4 |
| O=C(c1cc(Cl)ccc1Cl)N1CCOCC1 | 8 |
| CCC1CCCCN1CCCNC(=O)c1ccc(/C=C2/Sc3ccccc3NC2=O)cc1 (stereo not shown) | -76.9 |
| COc1ccccc1/C=C/C(=O)NC1CC2CCC1C2 (stereo not shown) | -3.53 |
| Clc1ccc(-c2cn(-c3ccc(Cl)cc3)c3[n+]2CCCCC3)cc1.[Br-] | -52.7 |
| COc1ccc2cc3cc(C(=O)NCCCN4CCC(C)CC4)oc3nc2c1 | -58.5 |
| C=CCN1CCN(C(=O)c2oc3ccccc3c2C)CC1 | -0.434 |
| CCCn1c(CN(C)Cc2ccccc2)nc2c1c(=O)n(C)c(=O)n2C | -23.4 |
| Cc1ccc(C2(c3ccccc3)NC(=O)N(CC(=O)N(C)C3CCS(=O)(=O)C3)C2=O)cc1C (stereo not shown) | -22 |
| COc1ccc(F)cc1C(=O)C1CCCN(Cc2cccn2-c2cccnc2)C1 (stereo not shown) | -47 |
| C=CCN(CC=C)Cc1c(O)ccc2c(=O)c(-c3ccccc3)coc12 | -16.9 |
| O=C(OCn1nnc2ccccc2c1=O)C1CCCCC1 | 5.57 |
| Nc1c(C=C2C=CC(=O)C=C2)c(=O)nc2sc(CC(=O)N3CCCCC3)nn12 | 15.6 |
| O=C(O)C(=O)O.c1ccc(COc2ccc(OCCN3CCCC3)cc2)cc1 | -60.3 |
| Cc1sc2nc(C3CCCCC3)nc(SCC(=O)N3CC(=O)Nc4ccccc43)c2c1C | 52.8 |
| O=C(Nc1ccccc1)c1ccc(CN2CCC(Cc3ccccc3)CC2)cc1 | 14.7 |
| O=C(COc1cccc2c1CCN(Cc1ccc(Cl)cc1)C2=O)N1CCOCC1 | -60.2 |
| COCCN1C(=O)N(c2ccccc2)C(=O)C1CC(=O)Nc1cc(OC)cc(OC)c1 (stereo not shown) | 14 |
| N#CC1(NC(=O)CSc2nc3ccc([N+](=O)[O-])cc3s2)CCCCC1 | -69.5 |
| CCc1ccccc1NC(=O)COc1cccc(-n2cnnn2)c1 | -8.5 |
| Cc1csc(NC(=O)CSc2nc(=O)n(CCN(C)C)c3c2CCCC3)n1 | -55.9 |
| O=C(O)CCN1C(=O)c2ccc(Oc3ccc([N+](=O)[O-])cc3)cc2C1=O | 4.85 |
